Results reported in PubChem BioAssay (NCI).
Compounds without any hit were thinned out: in the full panel of roughly 83,000, 20% have a hit.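 Values shown are percent growth following 48 h exposure of cells in 96-well plates to a single concentration of compound; below 10 was considered active.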 Unmarked numbers belong to inactive results. Activity calls are given as the source filed them.

system: SK-MEL-2 melanoma; test: NCI-60 one-dose screen, 48 h (100 = growth as untreated, 0 = no growth, -100 = all killed); details: 10 µM unless noted
Protocol: Growth inhibition of the SK-MEL-2 human tumor cell line is measured as a screen for anti-cancer activity. Cells are grown in 96 well plates and exposed to the test compound for 48 hours. Compounds are tested at a single concentration, which is 10^-5 M for most compounds. The reported endpoint is percent growth (GI% or GIPRCNT), where numbers from 0 - 100% represent growth inhibition, and numbers from -100% - 0 represent cell death. For example, a value of 40 represents 60% growth inhibition. A value of 0 means no net growth occurred over the course of the experiment. A value of -40 indicates 40% of cells at the beginning of the experiment died by the end of the experiment. A value of -100 means all cells are dead at the end of the experiment.
NCI-60 Human Tumor Cell Lines Screen was performed using the standard one-dose NCI protocol, which is described in more detail at https://dtp.cancer.gov/discovery_development/nci-60/default.htm.
Compounds with GIPRCNT values below 10 were considered active. Activity score was based on GIPRCNT using the following formula: […]
Score is 0 for GIPRCNT values of 100 or above, 50 for GIPRCNT values of 0, and 100 for GIPRCNT values of -100.

In order of rising growth:
1. COC12C=C/C(=C(/C(=O)OCc3ccccn3)C(=O)CCCCCCCCC3(OC)C=C/C(=C(/C(=O)OCc4ccccn4)C(=O)CCCCCCCC1)O3)O2  10.8%
2. CC(C)(C)n1cc(-c2ccnc(NCCNS(=O)(=O)c3ccc(Br)cc3)c2)c(-c2cccc(O)c2)n1  30.3%
3. COC(CCP(=O)(c1ccccc1)c1ccccc1)(C(=O)c1ccccc1)c1ccccc1 (stereo not given)  34.7%
4. C1=C2CCCC3=Cc4ccccc4OC23Oc2ccccc21  36%
5. O=C(OCc1ccc2c(Br)cc(Br)c(O)c2n1)N1CCN(C(=O)c2cc3ccccc3[nH]2)CC1  44.8%
6. Nc1ccc(N)c2c1C(=O)c1cccc([N+](=O)[O-])c1C2=O  53.7%
7. COc1cc2c(cc1-c1c(C)noc1C)ncc1nc(C3CCOCC3)n(C3CCC(OC(F)F)CC3)c12 (stereo not given)  63.5%
8. O=C(Nc1cccc(Cn2c(=O)[nH]c3ccc(Oc4ncccn4)cc3c2=O)c1)c1cccc(Cl)c1  71.7%
9. Clc1ccc(C2=Nn3c(nnc3-c3cc(Cl)cc(Cl)c3Cl)SC2)cc1  80.3%
10. C=C1C(=O)O[C@H]2[C@H]1CC/C(COC(=O)NCc1ccc(Cn3c(=O)sn(CCCC)c3=O)cc1)=C\CC[C@@]1(C)O[C@@H]21  81.5%
11. COc1cc(C2=Nc3c(N)nc(N)nc3NC(c3cccc(Nc4ccnc5cc(C(F)(F)F)ccc45)c3)C2)cc(OC)c1OC (stereo not given)  88%
12. C=C(C[n+]1ccccc1)[C@@H]1CC[C@]2(C(=O)OC)CC[C@]3(C)[C@H](CC[C@@H]4[C@@]5(C)CCC(=O)C(C)(C)[C@@H]5CC[C@]43C)[C@@H]12  89%
13. Cc1ccc(C(F)(F)F)cc1N1CCN(C(=O)[C@H]2C[C@H]2c2ccc(C(F)(F)F)nc2)CC1  89.1%
14. CCOC(=O)C1=C(c2ccccc2)N=C2N(c3ccccc3)N=C(C(C)=O)N2C1c1ccc(Br)cc1 (stereo not given)  90.3%
15. C#CCOc1cc(/C=N/Nc2nc(-c3ccc(OC)cc3)cs2)ccc1O  93.3%
16. Brc1ccc(-c2nn(-c3ccccc3)cc2-c2nn[nH]n2)s1  96.2%
17. O=C1N/C(=N/N=C(c2ccccc2)c2ccccc2)S/C1=C\c1ccc(Br)cc1  96.7%
18. CC(C)C(=O)Nc1ncc(C(=O)NCCN(Cc2ccccc2)C(=O)c2ccc(S(=O)(=O)Nc3ccccc3)cc2)s1  97.8%
19. Cn1ncc(CC(=O)O)c1-n1nnc2cc(Cl)ccc2c1=O  99.3%
20. O=C(O)COc1ccc(F)cc1  99.6%
21. Cc1ccc2c(n1)C[C@H](C(C)(C)O)CC[C@H]2C  99.9%
22. O=C(Nc1cccc(Cl)c1)Oc1c(Cl)c(Cl)c(Cl)c(Cl)c1Cl  100%
23. CC(C)=CC(=O)C1C(=O)c2ccccc2C1=O  102%
24. COc1ccc(-n2c(=O)n(-c3ccc(-c4nc5ccc(F)cc5s4)cc3)c(=O)c3cccnc32)cc1  103%
25. O=C(O)CCCN1C(=O)CSC1=S  104%
26. O=C(Nc1ncc(Cc2ccccc2)s1)c1cc(-c2ccccc2)nc2ccccc12  105%
27. O=C(O)/C=C/c1cn(-c2ccccc2)nc1-c1ccc(F)cc1  106%
28. CCC(C)C(N)C(=O)NC(CC(C)C)C(=O)N1CCCC1C(=O)NC(Cc1c[nH]c2ccccc12)C(=O)NC(CCCCN)C(=O)NC(Cc1c[nH]c2ccccc12)C(=O)N1CCCC1C(=O)NC(Cc1c[nH]c2ccccc12)C(=O)NC(Cc1c[nH]c2ccccc12)C(=O)N1CCCC1C(=O)NC(Cc1c[nH]c2ccccc12)C(=O)NC(CCCNC(=N)N)C(=O)NC(CCCNC(=N)N)C(N)=O (stereo not given)  108%
29. Cc1cc2nc(C(Cl)Cl)nc(-c3ccccc3)n2n1  110%
30. O=C(NCCN1CCOCC1)c1cncnc1Nc1ccc2c(ccn2Cc2ccccn2)c1  110%
31. O=C1CC2C=CCN2C=C1NC(=O)c1ccccc1 (stereo not given)  118%
32. C(CCCSC1=NCCN1)CCSC1=NCCN1  122%

For `c1ccc(-c2nc(N3CCNCC3)c3oc(-c4ccccc4)nc3n2)cc1`, the growth was -34.1% (active).
For `Nc1ncc(-c2ccc3ncnc(N4CCc5ccc(Cl)cc54)c3c2)cn1`, the growth was -53.3% (active).
For `CC1(C)CCC[C@]23C(=O)O[C@](O)(C(=O)C4=C[C@@](C)(/C=C/CCCc5ccc6ccc7cccc8ccc5c6c78)CC[C@@]42O)[C@@H]13`, the growth was -61.8% (active).
For `Nc1ncc(-c2ccc3ncnc(N4CCc5cc(F)c(Cl)cc54)c3c2)cc1C=O`, the growth was 8.65% (active).
With `CCOC(=O)c1ccc2c(c1)c1c(C)c3cnccc3c(C)c1n2C` the growth was -89% (active).
With `CN1/C(=C/C=C/c2n(Cc3ccc4ccccc4c3)c(Cl)c(Cl)[n+]2Cc2ccc3ccccc3c2)Oc2ccccc21` the growth was -87.9% (active).
For `O=C1/C(=C/c2cccc(Br)c2)COc2ccc(O)c(O)c21`, the growth was -14.8% (active).

`c1ccc(Cn2cc3c(c2)-c2nc(Nc4ccccc4)ncc2CC3)cc1` gave a growth of 92.6% [100 µM].
